Assay results published in PubChem BioAssay AID1159580 (chemical genetic matrix, 2015).
Hit rate of the full screen: of about 5,500 compounds, about 2,000 (36%) were called active. Not shown: some 18% with an inconclusive outcome. Rule as the data show it: active = normalized growth mostly below about 0.91 (no sharp cut-off); inconclusive = no clear call, values can overlap the other calls; inactive = mostly above about 0.92. This is one part of the list.

Experiment: chemical genetic growth profiling, strain panel (AID 1159580);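 also: tested at 20 µM; growth read once vehicle control cultures reached saturation at 30 °C; 1 = growth at the plate median or of vehicle wells; lower values mean less growth of the strain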
Conditions: growth OD

Measured: normalized growth

COc1ccc(-c2oc3c(CC=C(C)C)c(O[C@@H]4O[C@H](CO)[C@@H](O)[C@H](O)[C@H]4O)cc(O)c3c(=O)c2O[C@@H]2O[C@@H](C)[C@H](O)[C@@H](O)[C@H]2O)cc1
inactive: S. cerevisiae deletion strains, locus YJR066W, strain TOR1, stronger effect = lower value 0.949 | S. cerevisiae deletion strains, locus YKL009W, strain mrt4, stronger effect = lower value 0.963 | S. cerevisiae deletion strains, locus YKL068W, stronger effect = lower value 0.986 | S. cerevisiae deletion strains, locus YKL085W, strain MDH1 (second series), stronger effect = lower value 0.975 | S. cerevisiae deletion strains, locus YKL085W, strain MDH1, stronger effect = lower value 0.975 | S. cerevisiae deletion strains, locus YKL160W, strain elf1, stronger effect = lower value 1 | S. cerevisiae deletion strains, locus YKL190W, strain CNB1, stronger effect = lower value 1.02 | S. cerevisiae deletion strains, locus YKR001C, strain vps1, stronger effect = lower value 0.993 | S. cerevisiae deletion strains, locus YKR026C, strain gcn3, stronger effect = lower value 1.04 | S. cerevisiae deletion strains, locus YKR091W, strain srl3, stronger effect = lower value 1.03 | S. cerevisiae deletion strains, locus YLL001W, strain dnm1, stronger effect = lower value 1.01 | S. cerevisiae deletion strains, locus YLL026W, stronger effect = lower value 1.04 | S. cerevisiae deletion strains, locus YLL041C, strain sdh2, stronger effect = lower value 1.04 | S. cerevisiae deletion strains, locus YLR027C, strain aat2, stronger effect = lower value 1.03 | S. cerevisiae deletion strains, locus YLR039C, strain RIC1, stronger effect = lower value 1.01 | S. cerevisiae deletion strains, locus YLR058C, strain SHM2, stronger effect = lower value 0.988 | S. cerevisiae deletion strains, locus YLR102C, strain apc9, stronger effect = lower value 0.974 | S. cerevisiae deletion strains, locus YLR113W, strain HOG1, stronger effect = lower value 1.04 | S. cerevisiae deletion strains, locus YLR221C, strain rsa3, stronger effect = lower value 1.04 | S. cerevisiae deletion strains, locus YLR258W, strain gsy2, stronger effect = lower value 1.01 | S. cerevisiae deletion strains, locus YLR262C, strain YPT6 (second series), stronger effect = lower value 1.05 | S. cerevisiae deletion strains, locus YLR262C, strain YPT6, stronger effect = lower value 0.971 | S. cerevisiae deletion strains, locus YLR268W, strain sec22, stronger effect = lower value 0.969 | S. cerevisiae deletion strains, locus YLR320W, strain mms22, stronger effect = lower value 1.04 | S. cerevisiae deletion strains, locus YLR330W, strain CHS5, stronger effect = lower value 1.01 | S. cerevisiae deletion strains, locus YLR342W, strain FKS1 (second series), stronger effect = lower value 1.06 | S. cerevisiae deletion strains, locus YLR342W, strain FKS1, stronger effect = lower value 1.04 | S. cerevisiae deletion strains, locus YLR357W, strain rsc2, stronger effect = lower value 1.02 | S. cerevisiae deletion strains, locus YLR370C, strain arc18, stronger effect = lower value 1.02 | S. cerevisiae deletion strains, locus YLR371W, strain rom2, stronger effect = lower value 0.965 | S. cerevisiae deletion strains, locus YLR384C, strain iki3, stronger effect = lower value 1.01 | S. cerevisiae deletion strains, locus YLR418C, strain cdc73, stronger effect = lower value 0.998 | S. cerevisiae deletion strains, locus YML016C, strain PPZ1, stronger effect = lower value 1 | S. cerevisiae deletion strains, locus YML032C, strain rad52, stronger effect = lower value 1 | S. cerevisiae deletion strains, locus YML120C, strain ndi1, stronger effect = lower value 1.02 | S. cerevisiae deletion strains, locus YML124C, strain tub3, stronger effect = lower value 0.975 | S. cerevisiae deletion strains, locus YMR058W, strain fet3, stronger effect = lower value 1.04 | S. cerevisiae deletion strains, locus YMR078C, strain ctf18, stronger effect = lower value 0.977 | S. cerevisiae deletion strains, locus YMR125W, strain sto1, stronger effect = lower value 1.04 | S. cerevisiae deletion strains, locus YMR129W, stronger effect = lower value 1.04 | S. cerevisiae deletion strains, locus YMR205C, strain PFK2, stronger effect = lower value 1.04 | S. cerevisiae deletion strains, locus YMR223W, strain ubp8, stronger effect = lower value 0.979 | S. cerevisiae deletion strains, locus YMR231W, strain pep5, stronger effect = lower value 1 | S. cerevisiae deletion strains, locus YMR263W, strain SAP30, stronger effect = lower value 1 | S. cerevisiae deletion strains, locus YMR307W, strain GAS1, stronger effect = lower value 1.15 | S. cerevisiae deletion strains, locus YNL067W, strain RPL9B, stronger effect = lower value 0.963 | S. cerevisiae deletion strains, locus YNL071W, strain lat1, stronger effect = lower value 1.03 | S. cerevisiae deletion strains, locus YNL128W, strain TEP1, stronger effect = lower value 0.974 | S. cerevisiae deletion strains, locus YNL183C, strain NPR1, stronger effect = lower value 0.952 | S. cerevisiae deletion strains, locus YNL209W, strain ssb2, stronger effect = lower value 1.03 | S. cerevisiae deletion strains, locus YNL233W, strain BNI4, stronger effect = lower value 0.99 | S. cerevisiae deletion strains, locus YNL248C, strain rpa49, stronger effect = lower value 1.04 | S. cerevisiae deletion strains, locus YNL250W, strain rad50, stronger effect = lower value 0.93 | S. cerevisiae deletion strains, locus YNL271C, strain bni1, stronger effect = lower value 0.965 | S. cerevisiae deletion strains, locus YNL298W, strain CLA4, stronger effect = lower value 0.981 | S. cerevisiae deletion strains, locus YNL307C, strain MCK1, stronger effect = lower value 0.979 | S. cerevisiae deletion strains, locus YNL322C, strain KRE1 (second series), stronger effect = lower value 1.03 | S. cerevisiae deletion strains, locus YNR049C, strain mso1, stronger effect = lower value 1.03 | S. cerevisiae deletion strains, locus YNR052C, strain pop2, stronger effect = lower value 0.984 | S. cerevisiae deletion strains, locus YOL012C, strain htz1 0.851 | S. cerevisiae deletion strains, locus YOL147C, strain pex11, stronger effect = lower value 0.989 | S. cerevisiae deletion strains, locus YOR001W, strain rrp6, stronger effect = lower value 1.05 | S. cerevisiae deletion strains, locus YOR061W, strain CKA2, stronger effect = lower value 0.992 | S. cerevisiae deletion strains, locus YOR069W, strain VPS5, stronger effect = lower value 0.999 | S. cerevisiae deletion strains, locus YOR070C, strain gyp1, stronger effect = lower value 1.01 | S. cerevisiae deletion strains, locus YOR080W, strain dia2, stronger effect = lower value 1.04 | S. cerevisiae deletion strains, locus YOR083W, strain WHI5, stronger effect = lower value 0.988 | S. cerevisiae deletion strains, locus YOR106W, strain vam3, stronger effect = lower value 0.989 | S. cerevisiae deletion strains, locus YOR136W, strain idh2, stronger effect = lower value 0.985 | S. cerevisiae deletion strains, locus YOR144C, strain elg1, stronger effect = lower value 1 | S. cerevisiae deletion strains, locus YOR184W, strain ser1, stronger effect = lower value 0.984 | S. cerevisiae deletion strains, locus YOR231W, strain MKK1, stronger effect = lower value 1.02 | S. cerevisiae deletion strains, locus YOR265W, strain rbl2, stronger effect = lower value 1.02 | S. cerevisiae deletion strains, locus YOR270C, strain vph1, stronger effect = lower value 0.999 | S. cerevisiae deletion strains, locus YOR290C, strain snf2, stronger effect = lower value 0.981 | S. cerevisiae deletion strains, locus YOR316C, strain cot1, stronger effect = lower value 0.976 | S. cerevisiae deletion strains, locus YPL051W, strain arl3, stronger effect = lower value 1.02 | S. cerevisiae deletion strains, locus YPL055C, strain LGE1, stronger effect = lower value 1 | S. cerevisiae deletion strains, locus YPL078C, strain atp4, stronger effect = lower value 0.986 | S. cerevisiae deletion strains, locus YPL106C, strain sse1, stronger effect = lower value 1.04 | S. cerevisiae deletion strains, locus YPL240C, strain hsp82, stronger effect = lower value 1.02 | S. cerevisiae deletion strains, locus YPL241C, strain CIN2, stronger effect = lower value 0.99 | S. cerevisiae deletion strains, locus YPL256C, strain CLN2, stronger effect = lower value 1 | S. cerevisiae deletion strains, locus YPR119W, strain clb2, stronger effect = lower value 0.98 | S. cerevisiae deletion strains, locus YPR141C, strain kar3, stronger effect = lower value 0.968 | S. cerevisiae deletion strains, locus YPR163C, strain tif3, stronger effect = lower value 0.978 | S. cerevisiae deletion strains, locus YPR167C, strain met16, stronger effect = lower value 0.983 | S. cerevisiae deletion strains, strain wtn01, stronger effect = lower value 0.986 | S. cerevisiae strains, strain wild type, stronger effect = lower value 1.01
